Compounds with a hit are over-represented: about 2.9% of the library has one in this group of screens.
PAFAH1B3 inh = PAFAH1B3 enzyme inhibitors, primary screen, biochemical, fluorescence polarization, human; AID 492972, 2010; actives 0.28% (n = 340,000); inhibition, % at 3.39 µM; Platelet-activating factor acetylhydrolase IB subunit alpha1 (Homo sapiens), Q15102; recombinant PAFAH1B3, FP-rhodamine probe;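 active means inhibition above the screen-wide average of all tested compounds plus 3 SD, cut at about 25% in these data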;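 further: 0% = enzyme with DMSO only and 100% = wells lacking PAFAH1B3 protein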
Target sequence (Q15102 whole entry, looked up): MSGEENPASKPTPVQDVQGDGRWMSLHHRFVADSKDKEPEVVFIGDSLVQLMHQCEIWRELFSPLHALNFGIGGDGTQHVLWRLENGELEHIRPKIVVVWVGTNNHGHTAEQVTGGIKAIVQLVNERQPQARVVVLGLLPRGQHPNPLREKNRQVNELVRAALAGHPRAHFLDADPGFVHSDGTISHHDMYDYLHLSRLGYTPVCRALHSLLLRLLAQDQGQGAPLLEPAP
PAFAH1B2 FP inh = PAFAH1B2 enzyme inhibitors, primary screen, biochemical, fluorescence polarization, human; actives 1.2% (n = 340,000); Platelet-activating factor acetylhydrolase IB subunit alpha2 (Homo sapiens), P68402; recombinant PAFAH1B2, FP-rhodamine activity probe; AID 492953, 2010; inhibition, % at 3.39 µM;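 active means inhibition above the mean of all tested compounds plus 3 SD, cut at about 24% in these data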;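 further: 0% = enzyme with DMSO and 100% = wells lacking PAFAH1B2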
Target sequence (P68402 whole entry, looked up): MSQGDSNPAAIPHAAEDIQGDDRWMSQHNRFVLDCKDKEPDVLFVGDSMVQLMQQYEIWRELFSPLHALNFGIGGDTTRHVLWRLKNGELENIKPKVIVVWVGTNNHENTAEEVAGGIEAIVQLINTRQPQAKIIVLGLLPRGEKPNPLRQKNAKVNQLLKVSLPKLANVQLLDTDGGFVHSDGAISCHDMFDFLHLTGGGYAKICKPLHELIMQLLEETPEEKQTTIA
EBNA-1 inh = EBNA-1 DNA-binding inhibitors, primary screen, biochemical, fluorescence polarization. AID 1950, 2009. actives 0.34% (n = 300,000). inhibition, % at 14.8 µM; in the data active means inhibition above about 28%
rCAG binder = binders of r(CAG) RNA repeats, primary screen, biochemical, fluorescence; inhibition, % at 3 µM; actives 1.3% (n = 370,000); AID 651821, 2012; r(CAG) RNA repeat, TO-PRO-1 dye displacement fluorescence;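 active means inhibition above the plate cutoff, the mean of all test compounds on that plate plus 3 SD, cut at about 35% in these data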;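 further: 0% = DMSO alone and 100% = 100 µM mitoxantrone as full dye displacement; higher means more dye released from RNA so lower well fluorescence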
ZTA counter = counter-screen for EBNA-1 inhibitors: inhibitors of Epstein-Barr virus ZTA | P03206 | ZTA-DNA binding, fluorescence polarization | inhibition, % at 11 µM | actives 0.15% (n = 320,000) | AID 2234; in the data active means inhibition above about 33%
Target sequence (P03206 whole entry, looked up): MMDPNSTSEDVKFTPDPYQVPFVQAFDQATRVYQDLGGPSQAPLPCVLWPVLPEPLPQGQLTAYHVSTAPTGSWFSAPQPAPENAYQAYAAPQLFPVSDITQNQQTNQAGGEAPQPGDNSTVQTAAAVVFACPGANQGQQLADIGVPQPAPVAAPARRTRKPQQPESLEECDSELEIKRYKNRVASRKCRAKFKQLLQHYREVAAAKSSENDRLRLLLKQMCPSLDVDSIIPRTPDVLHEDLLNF
PAFAH2 inh = PAFAH2 enzyme inhibitors, primary screen, biochemical, fluorescence polarization, human. recombinant PAFAH2, FP-rhodamine activity probe. inhibition, % at 3.39 µM. actives 0.99% (n = 340,000). AID 492956, 2010;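 active means inhibition above the mean over all tested compounds plus 3 SD, cut at about 30% in these data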;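 further: inhibitors block probe labeling of enzyme so polarization drops; 0% = enzyme with DMSO and 100% = wells lacking PAFAH2 protein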
ZTA inh confirm = EBV Zta binding to ZRE DNA, inhibitors, confirmation, biochemical, fluorescence polarization, triplicate; shares compounds with ZTA counter; actives 30% (n = 320); inhibition, % at 11.1 µM;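 active means mean inhibition across triplicate runs above the hit threshold derived for the original primary screen, cut at about 33% in these data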;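 further: 0% = Zta with DMSO and 100% = wells lacking Zta protein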
EBNA1 counter = EBNA-1 DNA-binding inhibition, counter-screen for ZTA inhibitor project, biochemical, fluorescence polarization | 320 tested, under 10 active | inhibition, % at 14.8 µM | AID 2362, 2010 | shares compounds with ZTA counter; call rule not given here
PAFAH1B3 confirm = PAFAH1B3 enzyme inhibitors, confirmation, biochemical, fluorescence polarization, human; shares compounds with PAFAH1B3 inh; recombinant PAFAH1B3, FP-Rh activity-based probe; inhibition, % at 3.39 µM; actives 30% (n = 390); AID 493032, 2011;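 active means average inhibition over triplicate runs above the hit cutoff set in the earlier primary screen, cut at about 25% in these data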;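 further: 0% = enzyme with DMSO and 100% = wells lacking PAFAH1B3 protein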
rCAG binder conf = small molecules binding CAG repeat RNA – biochemical, fluorescence, confirmation. actives 70% (n = 4,300). shares compounds with rCAG binder. r(CAG) RNA repeat, TO-PRO-1 dye displacement fluorescence. AID 652065, 2013. inhibition, % at 3 µM;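 active means inhibition above a per-plate cutoff, the mean inhibition of sample wells plus 3 SD, cut at about 35% in these data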;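 further: loss of TO-PRO-1 fluorescence as compound displaces dye from 1x1 AA loop RNA; 0% = DMSO only wells and 100% = 100 µM mitoxantrone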
DNA CAG counter = displacement of TO-PRO-1 from CAG DNA duplex, counter-screen for rCAG RNA repeat binder project, biochemical, fluorescence, TO-PRO-1 dye, d(CAG) DNA oligo; shares compounds with rCAG binder; d(CAG) DNA oligo TO-PRO-1 dye displacement; inhibition, % at 3 µM; actives 94% (n = 4,300);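 active means inhibition above its plate's cutoff, the mean test-well inhibition plus 3 SD, cut at about 4.8% in these data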;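 further: 0% = DNA dye mix with DMSO and 100% = 100 µM mitoxantrone; hits displace the dye from DNA and so lower well fluorescence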
An asterisk follows results filed as active.

How did O=C(CNC(=O)c1cccs1)c1ccc(Br)cc1 do in these assays?
PAFAH1B3 inh: 8.4; PAFAH1B2 FP inh: -1.3; EBNA-1 inh: 3.5; rCAG binder: 2.9; ZTA counter: -0.4; PAFAH2 inh: -14.8

How did O=C(/C=C/c1ccc(Br)cc1)NC(=O)c1ccccc1O do in these assays?
PAFAH1B3 inh: 4.5; PAFAH1B2 FP inh: -5.0; EBNA-1 inh: -9.1; rCAG binder: 27.4; ZTA counter: 10.0; PAFAH2 inh: 3.5

What do the screens show for `Nc1[nH]c(C(=O)c2ccccc2)c(-c2cccc3ccccc23)c1C(=O)NC1CCCCC1`?
rCAG binder: 7.1

What do the screens show for `COc1cccc(NS(=O)(=O)c2ccc3c(c2)C2C=CCC2C(c2ccc(C(=O)O)cc2)N3)c1` (stereo unspecified)?
PAFAH1B3 inh: 40.2*; PAFAH1B2 FP inh: 36.4*; EBNA-1 inh: -0.8; rCAG binder: 95.7*; ZTA counter: 38.5*; PAFAH2 inh: 68.1*; ZTA inh confirm: 25.0; EBNA1 counter: 3.8; rCAG binder conf: 90.0*; DNA CAG counter: 62.3*

What do the screens show for `NC(=O)C1=CN([C@@H]2O[C@H](COP(=O)(O)OP(=O)(O)OC[C@H]3O[C@@H](n4cnc5c(N)ncnc54)[C@H](O)[C@@H]3O)[C@@H](O)[C@H]2O)C=CC1`?
rCAG binder: 1.7

How did COc1ccccc1NS(=O)(=O)c1cc(NC(=O)CCC(=O)c2cccs2)ccc1Cl do in these assays?
PAFAH1B3 inh: -16.9; PAFAH1B2 FP inh: -9.2; EBNA-1 inh: -2.8; rCAG binder: 17.2; ZTA counter: 9.6; PAFAH2 inh: -14.6

What do the screens show for `COc1cc(C#Cc2c(-c3cncn3C)n(C)c3ccc(-c4cnc(OC)nc4)cc23)cc(OC)c1`?
PAFAH1B3 inh: 9.1; PAFAH1B2 FP inh: 3.8; rCAG binder: 74.5*; ZTA counter: 38.4*; PAFAH2 inh: 4.0; ZTA inh confirm: 5.3; EBNA1 counter: -1.7; rCAG binder conf: 15.3; DNA CAG counter: 10.3*

How did C#CCOCCOCCOCCNc1nc(N2CCN(C(=O)CCCCCCCCCCNC(=O)Cn3cc(CCCCCN)nn3)CC2)nc(N2CCN(C(=O)CCCCCCCCCCNC(=O)Cn3cc(C[C@@H](C)O)nn3)CC2)n1 do in these assays?
PAFAH1B3 inh: 0.3; PAFAH1B2 FP inh: 1.1; EBNA-1 inh: 1.0; ZTA counter: 46.3*; PAFAH2 inh: 4.5; ZTA inh confirm: 20.1; EBNA1 counter: -0.3

How did O=C(O)/C(=C\c1ccc2ccccc2c1)c1cccc2ccccc12 do in these assays?
PAFAH1B3 inh: 3.7; PAFAH1B2 FP inh: 1.2; EBNA-1 inh: 8.4; rCAG binder: 57.8*; ZTA counter: 36.4*; PAFAH2 inh: -0.9; ZTA inh confirm: 1.8; EBNA1 counter: 8.5; rCAG binder conf: 52.3*; DNA CAG counter: 17.4*

How did C#CCOCCOCCOCCNc1nc(N2CCOCC2)nc(N2CCN(C(=O)[C@H](CCCCN)n3cc([C@@H](N)CO)nn3)CC2)n1 do in these assays?
PAFAH1B3 inh: 13.9; PAFAH1B2 FP inh: 3.6; EBNA-1 inh: 12.4; rCAG binder: -0.7; ZTA counter: 168.3*; PAFAH2 inh: 13.1; ZTA inh confirm: -4.4; EBNA1 counter: -3.1

How did COc1cc(/C=C2\S/C(=N/S(=O)(=O)Cc3ccccc3)NC2=O)c([N+](=O)[O-])cc1OC do in these assays?
PAFAH1B3 inh: 9.9; PAFAH1B2 FP inh: 13.9; EBNA-1 inh: 12.7; rCAG binder: 78.3*; ZTA counter: 39.0*; PAFAH2 inh: 9.8; ZTA inh confirm: 8.2; EBNA1 counter: 10.9; rCAG binder conf: 71.1*; DNA CAG counter: 32.9*

What do the screens show for `CCOC(=O)C1=C[C@@H](CC)N(S(=O)(=O)c2ccc(C)cc2)[C@H]1c1ccccc1`?
rCAG binder: -2.5

How did Cc1ccc(C)c(N=Cc2cc3c(cc2[N+](=O)[O-])OCO3)c1 do in these assays?
PAFAH1B3 inh: 9.4; PAFAH1B2 FP inh: -2.6; EBNA-1 inh: -1.9; rCAG binder: 21.8; ZTA counter: 11.5; PAFAH2 inh: 14.1

What do the screens show for `Cc1ccc(C(=O)n2ccc3ccc(-c4ccc5ccn(Cc6ccc(C#N)cc6)c5c4)cc32)cc1`?
rCAG binder: 22.0

Results for O=c1[nH]c(Nc2ccccc2)cc2cc(Br)ccc12 ?
PAFAH1B3 inh: 61.0*; PAFAH1B2 FP inh: 15.8; EBNA-1 inh: -6.2; rCAG binder: 37.5*; ZTA counter: 40.8*; PAFAH2 inh: 18.5; ZTA inh confirm: 2.2; EBNA1 counter: -5.0; PAFAH1B3 confirm: 13.7; rCAG binder conf: 13.8; DNA CAG counter: 15.2*

Results for CC1(C)CC(=O)C(C=Nc2ccncc2)=C(O)C1 ?
PAFAH1B3 inh: 8.4; PAFAH1B2 FP inh: 2.3; EBNA-1 inh: 14.4; rCAG binder: -3.5; ZTA counter: 13.6; PAFAH2 inh: 0.8

How did O=C(COc1ccccc1C(=O)O)Nc1cccc2ccccc12 do in these assays?
PAFAH1B3 inh: 2.7; PAFAH1B2 FP inh: 1.1; rCAG binder: 4.6; PAFAH2 inh: -0.4

What do the screens show for `CCOCC(=O)NC(=O)N1C[C@H]2CON(C)[C@H]2C[C@H]1c1ccc(OC)cc1`?
rCAG binder: 2.3

What do the screens show for `CN(C)c1ccc(N/C=C/C(=O)c2ccc(F)cc2)cc1`?
PAFAH1B3 inh: 1.1; PAFAH1B2 FP inh: 1.7; EBNA-1 inh: 4.1; ZTA counter: 78.3*; PAFAH2 inh: 6.9; ZTA inh confirm: 13.2; EBNA1 counter: 2.5

Results for Cc1cccc(NC(=O)COc2ccc(/C=C\c3[nH]c(=O)[nH]c(=O)c3[N+](=O)[O-])cc2)c1 ?
PAFAH1B3 inh: 7.6; PAFAH1B2 FP inh: 12.2; EBNA-1 inh: 18.7; rCAG binder: 86.6*; ZTA counter: 44.3*; PAFAH2 inh: -1.4; ZTA inh confirm: 41.7*; EBNA1 counter: 9.3; rCAG binder conf: 87.5*; DNA CAG counter: 65.9*

Compound activity as filed in PubChem BioAssay.
